A selection: hits, their analogues and other compounds. The true share with any hit is near 10%.
BAZ2B block = blocks human BAZ2B; AlphaScreen BAZ2B-H3K14Ac peptide displacement; AID 504333; Potency, µM (top dose mostly 114 µM), hits mostly inhibitors; 360,000 compounds, 4.4% hits; also: nearly all actives have a fitted effect of over 60% in size
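Compounds, titrated to a top concentration of 110 uM, were incubated 30 min at room temperature with preformed BAZ2B/acetyl-K14 H3 peptide complex (50 nM each). Proximity signal was measured by AlphaScreen after 20 min with beads.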
JMJD2A Tudor = JMJD2A Tudor domain (human) inhibition | O75164 | AlphaScreen JMJD2A-Tudor / H3K4me3 peptide binding | Potency, µM (highest dose often 114 µM), usual class: inhibitors | 390,000 compounds, 4.4% hits | AID 504339; also: nearly all actives have a fitted effect of over 50% in size
GLS inh = blocks human kidney-isoform glutaminase activity | O94925 | GLS enzymatic activity, qHTS titration | Potency, µM (doses to about 45.5 µM), most hits filed as inhibitors | 410,000 compounds, 0.21% hits | AID 624170
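Coupled fluorescence readout: glutamate oxidase/HRP/Amplex Red detect glutamate formed by hKGA from L-glutamine (1 mM solution added). Buffer 45 mM KH2PO4 pH 8.2, 0.02% Tween-20; reads at t0 and 30 min RT.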
HP1b chromo inh = HP1-beta chromodomain-methylated histone interaction inhibition | AID 540317 | 390,000 compounds, 0.56% hits | P83916 | AlphaScreen HP1-beta / biotin-H3K9me3 peptide binding | Potency, µM (top dose mostly 114 µM), usual class: inhibitors; also: nearly all actives have a fitted effect of over 70% in size
Target sequence (P83916 whole entry, looked up): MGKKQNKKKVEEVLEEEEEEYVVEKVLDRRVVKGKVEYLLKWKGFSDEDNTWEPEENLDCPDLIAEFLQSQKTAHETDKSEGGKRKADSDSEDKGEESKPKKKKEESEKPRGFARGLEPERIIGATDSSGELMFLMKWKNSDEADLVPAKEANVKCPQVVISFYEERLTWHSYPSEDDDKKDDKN
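AlphaScreen: HP1-beta (50 nM) preformed 30 min with biotin-H3(1-18)K9me3 peptide (50 nM) in PBS pH 7.4, 0.01% Tween-20. Compound added for 30 min at RT, then streptavidin donor/nickel chelate acceptor beads (10 ug/mL) for 30 min.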
L3MBTL1 block = inhibitors of human L3MBTL1 | Q9Y468 | AlphaScreen L3MBTL1–H3K9me1 peptide binding | Potency, µM (doses to about 57.1 µM), usual class: inhibitors | 230,000 compounds, 0.66% hits | AID 485360; also: nearly all actives have a fitted effect of over 60% in size
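L3MBTL1 (50 nM) pre-complexed 30 min with biotinylated H3(1-15)K9me1 peptide (75 nM), then compounds added for 30 min at room temperature; AlphaScreen streptavidin donor/nickel chelate acceptor beads (10 ug/mL final) read after 30 min dark incubation.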
G9a inh = blocks human histone lysine methyltransferase G9a; Q96KQ7; G9a H3K9 monomethylation, AlphaScreen, 2 h; Potency, µM (series often up to 102 µM), usual class: inhibitors; 350,000 compounds, 8.8% hits; also: nearly all actives have a fitted effect of over 75% in size
Target sequence (Q96KQ7 913-1193 limits assumed): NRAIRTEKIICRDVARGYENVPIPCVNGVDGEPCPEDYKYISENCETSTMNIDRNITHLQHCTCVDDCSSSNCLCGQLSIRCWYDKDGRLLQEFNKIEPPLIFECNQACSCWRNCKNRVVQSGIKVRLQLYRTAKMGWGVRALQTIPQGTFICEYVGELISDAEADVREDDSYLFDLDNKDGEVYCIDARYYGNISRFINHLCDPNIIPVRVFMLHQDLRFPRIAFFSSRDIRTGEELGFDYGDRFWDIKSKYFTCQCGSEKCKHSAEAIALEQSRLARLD
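Enzyme 20 nM + cpd, 15 min RT; add b-H3K9 pep 500 nM / SAM 20 uM; 2 h RT; anti-H3K9me1 Ab 0.5 ug/mL + SA donor / anti-rabbit acceptor beads 20 ug/mL each, 10 min; AlphaScreen read.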
Numbers stand for hits; i = inactive; ? = inconclusive; nt = no result given; [ ] = dose if it differs, or a comment. Calls follow the shape of the dose curve; as a rule, active = well fitted curve in the direction sought with a large enough effect; inconclusive = small, poorly fitted or top-dose-only effect, or another doubt; inactive = no such curve, though single readings can be large; an effect the other way counts as inactive or inconclusive.

SMILES	BAZ2B block	JMJD2A Tudor	GLS inh	HP1b chromo inh	L3MBTL1 block	G9a inh
Cc1ccc(-c2nc3ncccn3c2NC2CCCC2)o1	i	i	i	i	nt	?
Cc1ccccc1-n1c(=O)c2ccccc2n2c(=O)[nH]nc12	i	i	i	i	i	i
COc1ccc(-c2noc(CSc3nnc(C)n3-c3cccc(C)c3)n2)cc1	i	i	i	i	nt	i
CN(C(=O)c1ccc(N2CCOCC2)c([N+](=O)[O-])c1)C1CCCCC1	i	i	i	i	i	i
CC(C)CCNC(=O)c1cccc(-n2cnc3cccnc32)c1	i	i	i	i	nt	i
CCOC(=O)/C(C#N)=C1/CCCCCN1C	i	i	i	i	i	i
Cc1ccc(Cl)cc1N1CCN(C(=O)CCCn2c(=O)[nH]c3ccc(Br)cc3c2=O)CC1	i	i	i	i	nt	i
Cc1ccc(/C(O)=C2/C(=O)C(=O)N(CCN3CCOCC3)C2c2cccnc2)cc1 (stereo unspecified)	i	89µM	i	i	i	?
c1cc2c(cn1)cnc1cscc12	i	i	i	i	i	79µM
CCOc1cc(N2CCOCC2)c(OCC)cc1NC(=O)C1CCCC1	i	i	i	i	nt	7.9µM
O=C(Cc1ccc([N+](=O)[O-])cc1)N/N=C/c1ccc([N+](=O)[O-])o1	?	i	i	i	i	?
COc1ccc(C(C)=O)cc1COC(=O)c1cccnc1Cl	i	i	i	i	nt	i
O=C(CN1CCN(c2ccccc2O)CC1)NCCCc1ccccc1	nt	i	5.01µM	i	nt	i
O=C(NC(=S)Nc1cc([N+](=O)[O-])ccc1O)c1cccnc1	i	i	i	i	i	11µM
COc1cccc(CNC(=O)CN2C(=O)N(c3cc(C)ccc3C)S(=O)(=O)c3ccccc32)c1OC	i	i	i	i	nt	i
Cc1cc(Cl)ccc1NC(=O)CCC(=O)O	i	i	i	i	i	i
CCOC(=O)c1cccc(NS(=O)(=O)c2ccc3[nH]c4c(c3c2)CCCC4)c1	40µM	28µM	i	?	nt	14µM
COc1ccccc1CNC(=O)CS(=O)Cc1nc(-c2ccccc2C)oc1C (stereo unspecified)	i	i	i	i	nt	79.4µM
O=C(O)c1ccccc1SC1CC(=O)N(c2cccc3ccccc23)C1=O (stereo unspecified)	?	22.4µM	i	?	nt	nt
Cc1ccc(NC(=O)C2CCCN(c3ncnc4c3nc3n4CCCCC3)C2)c(Br)c1 (stereo unspecified)	i	i	i	i	nt	i
Cc1csc2nc(COC(=O)c3ccccc3NC(=O)COc3ccccc3F)cc(=O)n12	?	i	i	i	nt	i[12.7 µM]
Cc1oc(-c2ccc(C(=O)Nc3ccc(F)cc3F)cc2)nc1COc1ccccc1	i	i	i	i	nt	i
CC1=NN(c2ccccc2)C(=O)C1N=Nc1cccc(O)c1 (stereo unspecified)	?	?	i	i	i	70.8µM
O=C(O)c1cccc(-n2cccc2/C=C2/NC(=O)N(c3ccc(Cl)cc3)C2=O)c1	1.8µM	0.79µM	i	1.1µM	0.79µM	1.4µM
COc1ccc(NC(=O)CSc2nc3c(oc4ccccc43)c(=O)n2-c2ccc(C)c(C)c2)cc1	i	i	i	i	nt	i
SMILES	BAZ2B block	JMJD2A Tudor	GLS inh	HP1b chromo inh	L3MBTL1 block	G9a inh
O=C(NNC(=S)NC(=O)c1cccnc1)c1ccc(Cl)cc1	i	?	i	i	?	22µM
COc1cccc(C(=O)OCCNC(=O)c2cccnc2)c1	i	i	i	i	nt	50µM
O=[N+]([O-])c1c(NCCCO)cc(Sc2nc3ccccc3s2)c2nonc12	i	56µM	?	i	i	?
Cc1ccc(-n2ncc(C(=O)NCCc3ccsc3)c2C2CCN(C(=O)OC(C)(C)C)CC2)c(C)c1	i	i	i	i	nt	i
COc1cccc(C(c2sc3ncnn3c2O)N2CCc3ccccc3C2)c1 (stereo unspecified)	i	i	i	i	i	7.1µM
Cc1ccc(NCc2cccn2-c2nnc(N3CCC(C(=O)NCCc4ccc(Cl)cc4)CC3)s2)cc1	i	i	i	i	nt	i
O=C(/C=C/c1ccc(Br)cc1)NC(=S)N1CCOCC1	i	i	i	i	i	71µM
COc1ccc(NS(=O)(=O)c2cc(N)ccc2N2CCCCC2)cc1	?	?	i	i	i	i[12.7 µM]
CC(=O)Nc1ccc(NC(=O)c2ccccc2C)cc1	i	i	i	i	nt	i[12.7 µM]
O=C(c1cc(-c2ccccc2)nc2ccccc12)N1CCN(c2ccccc2O)CC1	i	?	7.08µM	i	nt	nt
COc1ccc(N2CCN(CCCNC(=O)c3c(C)nn(-c4ccc(F)cc4)c3-n3cccc3)CC2)cc1	50µM	?	i	i	nt	4.5µM
CSc1ccccc1Sc1cc(C(=O)O)c2ccccc2n1	i	i	i	i	i	10µM
CCCCNC(=S)N/N=C/c1ccc(C#N)cc1	i	89.1µM	i	?	i	i
CCOC(=O)COc1ccc(C(=O)CC)cc1OC	i	i	i	i	i	i
CCn1c(-c2nn(-c3ccc(C)cc3)ccc2=O)n[nH]c1=S	i	7.9µM	i	i	i[11.4 µM]	?
CN(C)N=Nc1ccc(-c2cn(Cc3ccccc3)cn2)cc1	45µM	?	i	i	i	nt
COc1ccc(CNC2CCCc3ccccc32)c(OC)c1 (stereo unspecified)	i	50µM	i	?	i	nt
CN(C)c1ccc(NC(=O)CCN2C(=O)c3cccc([N+](=O)[O-])c3C2=O)cc1	i	i	i	i	i	10µM
CCOC(=O)c1c(NC(=S)Nc2ccccc2)sc2c1CCN(CC)C2	i	i	i	i	i	35µM

Assay outcomes (PubChem)
